# Laboratory results from publication PMC4336329 (PLoS ONE, 2015).
# Among all 310,000 compounds or so, about 14,000 (4.5%) showed an effect of 50% or more. Effects have a minus sign here. The full list was thinned out, with strong results kept by preference.
# Molecular target: human ether-à-go-go-related gene (hERG) potassium channel (human, UniProt Q12809)
# Assay: primary screen, population patch clamp on CHO cells stably expressing hERG; higher = less effect of the substance
# 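Note: peak tail current of the secondary pulse compared with the same well before compound.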
# Sequence of human ether-à-go-go-related gene (hERG) potassium channel (Q12809 whole entry, looked up): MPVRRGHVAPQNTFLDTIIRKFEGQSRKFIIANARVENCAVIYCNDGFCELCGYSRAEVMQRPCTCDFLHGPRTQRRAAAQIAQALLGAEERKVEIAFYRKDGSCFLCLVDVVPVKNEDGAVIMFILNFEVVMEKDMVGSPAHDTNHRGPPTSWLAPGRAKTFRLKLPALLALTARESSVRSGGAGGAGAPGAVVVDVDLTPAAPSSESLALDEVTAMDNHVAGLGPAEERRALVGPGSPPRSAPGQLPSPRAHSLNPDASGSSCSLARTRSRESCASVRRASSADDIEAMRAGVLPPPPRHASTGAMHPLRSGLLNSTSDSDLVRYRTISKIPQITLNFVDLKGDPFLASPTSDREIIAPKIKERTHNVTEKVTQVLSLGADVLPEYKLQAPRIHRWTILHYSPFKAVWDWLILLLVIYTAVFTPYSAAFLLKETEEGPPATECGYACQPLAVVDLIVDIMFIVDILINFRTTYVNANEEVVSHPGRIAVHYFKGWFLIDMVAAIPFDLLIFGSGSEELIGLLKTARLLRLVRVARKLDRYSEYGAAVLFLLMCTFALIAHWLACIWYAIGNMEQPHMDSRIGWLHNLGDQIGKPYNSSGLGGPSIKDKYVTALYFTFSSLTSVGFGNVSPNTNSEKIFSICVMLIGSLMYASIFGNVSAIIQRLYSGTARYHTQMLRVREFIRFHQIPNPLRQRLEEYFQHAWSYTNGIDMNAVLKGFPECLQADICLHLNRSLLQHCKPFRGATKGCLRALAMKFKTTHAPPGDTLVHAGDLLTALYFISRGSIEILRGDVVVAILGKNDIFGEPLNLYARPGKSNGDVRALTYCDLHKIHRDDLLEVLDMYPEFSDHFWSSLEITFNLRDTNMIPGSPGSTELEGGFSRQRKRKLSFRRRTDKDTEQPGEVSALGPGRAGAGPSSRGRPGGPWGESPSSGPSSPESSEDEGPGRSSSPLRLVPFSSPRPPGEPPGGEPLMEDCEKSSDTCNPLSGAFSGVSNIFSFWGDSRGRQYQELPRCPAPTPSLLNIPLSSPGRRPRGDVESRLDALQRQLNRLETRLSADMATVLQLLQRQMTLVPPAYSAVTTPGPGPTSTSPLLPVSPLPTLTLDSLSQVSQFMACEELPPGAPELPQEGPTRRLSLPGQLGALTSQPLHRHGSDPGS
row,SMILES,"hERG current change (%, negative = inhibition) at 10uM [%]"
1,COc1ccc(S(=O)(=O)NC2CCCC2)cc1C(N)=O,4.15
2,COc1cccc(C(c2nnnn2Cc2ccccc2)N2CCN(C(=O)c3ccco3)CC2)c1OC (centres unmarked),-30.2
3,COc1ccc(C)cc1NC(=O)CCN1CCCC1,2.36
4,CC(=O)OCc1c(C(F)(F)F)nn(C)c1SCc1ccc(Cl)cc1,8.19
5,CC(CCc1ccccc1)NCC(O)COc1ccccc1 (centres unmarked),-73.4
6,CC(C)c1cc(-c2n[nH]c(=S)n2Cc2ccccc2)cs1,17.8
7,O=C(O)c1cccc(NC(=O)c2cn(-c3ccccc3)nc2-c2ccc([N+](=O)[O-])cc2)c1,19.5
8,CN(C)c1ccc(C(=O)Nc2ccc(S(=O)(=O)NC3=NCCCCC3)cc2)cc1,-5.38
9,CC(Nc1ncnc2sccc12)c1ccccc1 (centres unmarked),-29.8
10,S=c1[nH]nc(-c2cccs2)n1Cc1ccccc1,9
11,Cc1ccc(CSc2ccc3nnc(-c4cccnc4)n3n2)cc1,-79.3
12,O=C(Nn1c(-c2ccc(Br)cc2)nc2ccccc2c1=O)c1ccc([N+](=O)[O-])cc1,-66.6
13,O=C(CCCc1nc2ccccc2s1)N1CCN(c2ccccc2F)CC1,-31.3
14,COc1ccc(C2c3[nH]c4ccccc4c3CCN2Cc2ccoc2)c(F)c1 (centres unmarked),-36.9
15,Cn1c(=O)c2c(=O)cc(NNC(=O)C(C)(C)C)[nH]c2n(C)c1=O,0.349
16,Cc1cccc(C(=O)N2CCCCCC2)c1,2.61
17,C=CCc1ccc(OCCCOc2ccc(C(=O)O)cc2)c(OC)c1,-1.14
18,COc1ccc(/C=N/NC(=O)c2cccnc2)cc1CN1CCc2cc(OC)c(OC)cc2C1C (centres unmarked),-40.9
19,CC[n+]1c(/C=C/N(C)c2ccccc2)oc2ccccc21.O=S(=O)([O-])CCO,0.826
20,O=C1c2ccccc2C(=O)N1CCCCN(C(=O)c1ccco1)c1ccc(Cl)cc1,-55.7
21,Cc1cccn2c(=O)c3cc(C(=O)N4COCC4(C)C)sc3nc12,0.269
22,CCn1cc(CN2CCC(n3nccc3NC(=O)c3cccc(F)c3)CC2)cn1,-6.71

row,SMILES,"hERG current change (%, negative = inhibition) at 10uM [%]"
1,Cn1ncc(Cl)c(Oc2ccc(C(C)(C)C)cc2)c1=O,-26
2,Cc1cc(C)cc(N(CC(=O)Nc2ccc(C(F)(F)F)cc2)S(=O)(=O)c2c(C)[nH]c(=O)[nH]c2=O)c1,-88
3,Cc1nc(C(=O)N2CCCC(N3CCN(c4ccccc4C)CC3)C2)cs1 (centres unmarked),-39.5
4,COc1ccc(CC2(CO)CCN(Cc3cnc(-c4ccccc4C)nc3)CC2)cc1,-20.6
5,O=C(Nc1ccnn1C1CCN(Cc2ccccc2OC(F)F)CC1)c1cccc(F)c1,-52.4
6,CCOc1ncccc1C(=O)OCC(=O)Nc1ccc2c(c1)OCO2,12.6
7,Cn1c(-c2ccc(N)cc2)nc2ccccc21,-3.42
8,COCCNCCCCOc1ccc(Br)cc1C.O=C(O)C(=O)O,-36.7
9,O=c1[nH]c2ccccc2n1C1CCCCC1,-5.49
10,COc1ccccc1N1CCN(C(=O)CNC(=O)c2cn(-c3ccccc3OC)c(=O)c3ccccc23)CC1,-15.6
11,O=C(c1ccco1)c1cn[nH]c1-c1ccc(Cl)cc1O,-8.52
12,CCc1cccc(NC(=O)CN(c2ccc(C)cc2)S(=O)(=O)c2c(C)noc2C)c1,8.14
13,CCOC(=O)c1c(CSc2ccccc2)oc2cc(Br)c(O)c(CN(C)C)c12.Cl,8.53
14,Cc1ccc(-c2nn(CC(=O)N3CCOCC3)c(=O)c3ccccc23)cc1S(=O)(=O)N(C)C,-22.6
15,COc1cccc(CC2(CO)CCCN(Cc3cc4ccccc4[nH]3)C2)c1 (centres unmarked),-37.5
16,CC(C)(Cc1cc(CC(C)(C)C(=O)O)cc(C(C)(C)C)c1)C(=O)O,10.4
17,Cc1ccc(/C=C/C(=O)OCC(=O)NC(=O)NCc2ccco2)cc1,18.7
18,CC(C)NC(=O)C1CCN(C2CCN(Cc3nc(C(C)C)cs3)CC2)CC1,-49.5
19,Cc1ccc(-n2cc(CN3CCNC(=O)CC3)c(-c3ccc(F)cc3)n2)cc1,-35.4
20,O=c1oc2cc(O)c(Cl)cc2c2ccccc12,3.98
21,Cn1cc(/C=C(\NC(=O)c2ccccc2)C(=O)NCCCN2CCOCC2)c2ccccc21,3.43
22,Cn1c(=O)c2c(nc(SCCN3CCOCC3)n2Cc2ccccc2Cl)n(C)c1=O,-36.8

row,SMILES,"hERG current change (%, negative = inhibition) at 10uM [%]"
1,CCOC(=O)c1oc2ccccc2c1NC(=O)COc1ccc(F)cc1,14
2,CCOC(=O)c1[nH]ncc1CN1CCC(Cc2cccc(OC)c2)(C(=O)OCC)CC1,-37.6
3,O=[N+]([O-])c1cc(C(F)(F)F)ccc1Sc1nccn1Cc1ccccc1,-30.3
4,CCn1cc(SCC(=O)N2CCc3ccccc32)c2ccccc21,-1.74
5,C=CCN1C(=O)/C(=C/c2ccc(OC)cc2)S/C1=N/c1nccs1,13.4
6,CC(=O)N1CC(C)Sc2ccc(S(=O)(=O)NCc3ccccc3Cl)cc21 (centres unmarked),-8.78
7,O=C1OC(=O)c2c(Br)c(Br)c(Br)c(Br)c21,20.7
8,COC(=O)c1cc(NC(=O)Cn2nc(C)n3cccc3c2=O)cc(C(=O)OC)c1,4.88
9,CN(C)Cc1ccccc1Sc1ccc(O)cc1O.O.O=C(O)/C=C\C(=O)O,-3.84
10,Cc1ccc(S(=O)(=O)N2CCCCC2)cc1NC(=O)CSc1nncn1-c1ccccc1,-35.2
11,CCO[C@H]1OC(C(=O)NCc2ccccc2)=C[C@@H](C2CCCCC2)[C@@H]1CCCO,-19.8
12,Clc1ncc(CSc2ccccc2)s1,3.25
13,COC(=O)Cc1ccc(NC(=S)NCc2ccccc2Cl)cc1,-6.56
14,COc1ccc(C2CN(C)CC2C(=O)c2ccc(F)cc2)cc1Cl (centres unmarked),-78.7
15,O=C(N1CCCC1)N1CCN(S(=O)(=O)c2ccccc2)CC1,7.18
16,COc1cccc(N(C(=O)c2sc(C)nc2C)C(C(=O)NCC2CCCO2)c2ccccc2)c1 (centres unmarked),-8.87
17,CC(=O)c1c(N2CCCC2)nc(=S)n(-c2ccccc2)c1C,-0.251
18,COc1ccc(S(=O)(=O)N2CCCN(CC(=O)Nc3ccccc3F)CC2)cc1,-55.7
19,O=C1CC[C@@H](CN(Cc2ccccc2)Cc2cn[nH]c2-c2cc3ccccc3o2)N1,-6.77
20,O=C(COc1ccc(S(=O)(=O)N2CCCC2)cc1Cl)N1CCN(c2ccccc2)CC1,-15.5
21,COc1ccc(-n2c(SCCNCCO)nc3sc4c(c3c2=O)CCCC4)cc1,-55.7
22,Brc1ccccc1OCCCN1CCCC1.O=C(O)C(=O)O,-12.4

row,SMILES,"hERG current change (%, negative = inhibition) at 10uM [%]"
1,CSc1ccccc1C(=O)C1CCCN(Cc2c(C)n(C)n(-c3ccccc3)c2=O)C1 (centres unmarked),-16.2
2,CSCCC(NC(=O)c1ccc([N+](=O)[O-])cc1Cl)C(=O)OCC(=O)NCC(F)(F)F (centres unmarked),-16.7
3,CCN(CC)CCn1c2ccc(F)cc2c2nc(C)sc21.Cl,-54.3
4,CC(C)(C)C(=O)N1CCN(c2ncccc2C(F)(F)F)CC1,1.88
5,CCCOc1ccc(C(=O)Nc2c[nH]c(=O)[nH]c2=O)cc1,-6.41
6,CC(C)Cc1nc2oc3c(NCc4cccnc4)ncnc3c2c2c1CCC2,-50.8
7,O=C(CSc1nc2c(sc3ccccc32)c(=O)n1CCO)NCC1CCCO1 (centres unmarked),-3.42
8,CN(C)c1ccc(/C=C/C=C/c2sc3ccccc3[n+]2C)cc1.[O-][Cl+3]([O-])([O-])[O-],-42.6
9,O=C(NCC1CC1)c1onc(CSc2ccc(F)c(F)c2)c1C(=O)NCC1CC1,-56.1
10,COc1ccc(/C=C/CN2CCC(CO)(Cc3ccccc3Cl)CC2)cc1,-79.6
11,O=C(c1ccc(=O)oc1)N1CCN(C(c2ccccc2)c2ccccc2)CC1,-32.2
12,CC(C)Cn1c(SCC(=O)NCc2ccc(Cl)cc2)nnc1-c1cccc(S(=O)(=O)N2CCOCC2)c1,-52.9
13,Cc1ccc(S(=O)(=O)Cc2cc(F)c([N+](=O)[O-])cc2[N+](=O)[O-])cc1,-14.3
14,Cc1ccc(-n2cc(CNC(C)Cc3cnccn3)c(-c3cccc(C)c3)n2)cc1 (centres unmarked),-73.8
15,CCOC(=O)c1sc(NC(=O)c2ccc3ncsc3c2)nc1C,10.8
16,NC(=S)N/N=C1\CC(c2ccc3c(c2)OCCO3)Oc2ccc(F)cc21 (centres unmarked),12.9
17,CCC(C(=O)c1ccc(O)cc1)c1ccccc1 (centres unmarked),-5.56
18,COc1cccc(-c2cn(-c3cccc(C(F)(F)F)c3)c(=S)[nH]2)c1,20.4
19,COc1ccccc1N1CCN(C2=Nc3cccc4cccc2c34)CC1,-71.5
20,CCn1c(SCC(=O)NCc2ccc3c(c2)OCO3)nnc1-c1cccs1,-23.1
